# Bioassay records deposited in PubChem by Broad Institute.
# esBAF inh: SWI/SNF esBAF complex inhibition. mouse ES cells, Bmi1-luciferase knock-in reporter, 24 h; 100% = twice the neutral-well signal. reporter increase, % at 12.5 µM. 2% of 350,000 active. AID 602393; in the data active means activation above about 40%; inconclusive means no clear call, values can overlap the other calls;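 further: 0% = median of the plate's neutral control wells and 100% = double that signal; a rise in the Bmi1 reporter signal indicates esBAF inhibition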
# Vif inh: blocks HIV Vif function | HEK293T cells, Vif self-association by quenched fluorescence, imaging, 24 h | inhibition, % at 7.49 µM | 0.35% of 340,000 active | AID 602346; in the data active means inhibition above about 50%, passing the limit was not always enough; inconclusive means no clear call, values can overlap the other calls; inactive means below about 31%
# HSF1 inh: HSF1 inhibition; NIH3T3-HGL HSE-luciferase, MG132-induced, luminescence 8 h; hits give low values; activity change, negative = inhibition, % at 7.5 µM (by protocol); 0.77% of 300,000 active; AID 2098;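 active means more than half of replicate wells show activity change below -50%, luminescence cut by over half; inconclusive means some wells, but at most half, below -50%; inactive means no replicate well below -50%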;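 further: luciferase reports HSF-1 transcriptional activity via heat shock element; 0% = median of DMSO wells and -100% = zero luminescence signal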
# HSF-1 act: increases HSF-1 driven luciferase reporter signal; NIH3T3-HGL HSF-1 luciferase reporter, MG132, 8 h; 100% = twice DMSO control signal; activation, % at 9 µM; 1.7% of 300,000 active; AID 504408;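 active means mean replicate activation of at least 50% with a set share of replicates each reaching 50%; inconclusive means only one of those two conditions met; inactive means mean below 50% and too few replicates reaching it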;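 further: 0% = median of the neutral control wells and 100% = twice that signal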
# * = called active by the depositor; ? = inconclusive; . = not tested or not shown. Rows were chosen to be rich in hits. Some 3.4% of all compounds tested hit in one or more screens of this group.
SMILES,esBAF inh,Vif inh,HSF1 inh,HSF-1 act
O=C(c1ccc([N+](=O)[O-])o1)N1CCN(c2nc3c(F)cc(F)cc3s2)CC1,-12,.,36,71*
COc1ccc(-c2nsc3c(N4CCCC4)ncnc23)cc1,7,26,-55*,-51
C=CCn1cccc(C(=O)Nc2ccc(C)c(C)c2)c1=O,49*,-5,26,45
C[C@@H]1CN([C@H](C)CO)C(=O)Cc2cc(NS(C)(=O)=O)ccc2O[C@@H]1CN(C)CC1CCCCC1,-6,.,.,.
Cc1ccc(C(=O)NC(C)CCc2ccccc2)cc1[N+](=O)[O-] (stereo unspecified),0,.,2,18
COc1cc2nc(N(CCCN(C)C)C(=O)c3ccc(S(=O)(=O)N4CCc5ccccc54)cc3)sc2cc1OC,.,50*,-6,-13
CC(C)CC#Cc1ccc2c(c1)O[C@H](CN(C)C(=O)CC1CC1)[C@H](C)CN([C@H](C)CO)S2(=O)=O,-10,.,.,.
OC1OC[C@@H](O)[C@H](O)[C@H]1O (stereo partly specified),.,.,-72*,-77
CC(C)NC(=O)N(C)C[C@H]1Oc2c(NC(=O)Nc3ccc(F)cc3)cccc2C(=O)N([C@H](C)CO)C[C@@H]1C,0,.,.,.
CCc1ccc(NC(=O)c2sc3nc4n(c(=O)c3c2C)CCC4)cc1,44*,-5,-7,5
COC(=O)c1sc2nc(-c3ccco3)ccc2c1N,-22,4,39,56*
CC(=O)N(C)C[C@@H]1Oc2ncc(-c3ccc(C#N)cc3)cc2C(=O)N([C@H](C)CO)C[C@@H]1C,4,.,.,.
O=C(Nc1nccs1)c1ccc(-c2ccc(Cl)cc2)o1,.,-1,25,57*
C[C@@H]1CN([C@H](C)CO)C(=O)c2cc(C#Cc3ccncc3)cnc2O[C@@H]1CN(C)S(=O)(=O)c1ccccc1F,1,.,.,.
Cc1noc(C)c1NC(=O)N(C)C[C@H]1Oc2c(NC(=O)Nc3ccc(F)cc3)cccc2C(=O)N([C@@H](C)CO)C[C@@H]1C,-1,.,.,.
O=C(Nc1ccccc1Cl)c1cccs1,15,5,3,2
COc1ccccc1NC(=O)c1ccc2c(c1)OCO2,14,0,19,28
COc1ccc(C(=O)Oc2ccc(C(C)=O)cc2)c(OC)c1,24,15,25,60*
CCCNC(=O)N1C[C@@H](C)[C@@H](OC)CN(C)C(=O)c2ccc(NC(=O)CC)cc2OC[C@@H]1C,-5,.,.,.
S=C(c1cn(Cc2ccccc2)c2ccccc12)N1CCOCC1,.,0,-2,10
O=C(CN1C(=O)c2ccccc2S1(=O)=O)c1ccccc1,-78,-6,.,.
CCN(CC)S(=O)(=O)c1cccc(-c2nc3n(n2)Cc2ccccc2-3)c1,75*,-8,13,17
COc1ccccc1NC(=O)N1C[C@H]2[C@@H](c3ccccc31)[C@H](CO)N2Cc1ccccc1F,1,.,.,.
C[C@@H]1CN([C@@H](C)CO)C(=O)c2cc(-c3ccccc3)cnc2O[C@H]1CN(C)C(=O)Nc1ccccc1F,9,.,.,.
O=C(C[C@H]1CC[C@H]2[C@@H](COC[C@H](O)CN2C(=O)c2ccccc2F)O1)N1CCCCC1,-2,.,.,.
SMILES,esBAF inh,Vif inh,HSF1 inh,HSF-1 act
Nc1cnn(Cc2ccc(F)cc2)c1,3,4,30,56*
Cc1ccc(S(=O)(=O)N(C)C)cc1NC(=O)COC(=O)c1c(-c2ccccc2)noc1C,0,-9,14,10
O=C(CSc1ccc(F)cc1)Nc1ccc(Br)cc1,.,3,47,102*
COc1ccc(/C=C/C(=O)NCC(=O)N/N=C/c2cc(Br)ccc2OC)cc1,1,2,1,-4
COc1ccc(-c2csc(-c3ccccc3)n2)c(OC)c1,.,4,17,54*
CCc1nnc(NC(=O)c2ccc(COc3ccc(C)cc3)o2)s1,11,-6,3,-11
COc1cccc(CNc2ccc(F)c(Cl)c2)c1O,25,3,61,75*
C=CCSc1nc2ccccc2n1C(=O)/C=C/c1cc(OC)c(OC)c(OC)c1,.,16,-64*,-63
Cc1noc(C)c1NC(=O)Nc1ccc2c(c1)C(=O)N([C@H](C)CO)C[C@@H](C)[C@H](CN(C)C(=O)Nc1ccc(C(F)(F)F)cc1)O2,0,.,.,.
Cc1cc(C)n(-c2ccc(C(=O)Nc3ccc4c(c3)OCCO4)cc2)n1,56*,-20,2,5
CCOC(=O)c1sc(Nc2nc3c(OC)cccc3s2)nc1C,67*,-13,27,26
O=C(C[C@H]1CC[C@@H]2[C@H](COC[C@@H](O)CN2Cc2ccccc2)O1)N[C@H]1CCN(Cc2ccccc2)C1,-2,.,.,.
O=C(c1ccccc1)c1cnc(Nc2ccccc2Cl)s1,55*,5,7,31
COc1ccc(CN(C)C[C@H]2OCCCC[C@@H](C)Oc3ccc(NC(=O)CCCN(C)C)cc3C(=O)N([C@@H](C)CO)C[C@@H]2C)cc1,4,.,.,.
CNC[C@H]1Oc2cc(C#CCOC)ccc2S(=O)(=O)N([C@@H](C)CO)C[C@@H]1C,0,.,.,.
O=C(Nc1ncc(Cc2ccccc2)s1)C1COc2ccccc2O1 (stereo unspecified),53*,.,32,?
O=C(Nc1nc(-c2cc3ccccc3oc2=O)cs1)c1ccco1,9,.,8,9
O=C(CCN1CCCCC1)N[C@H]1C=C[C@H](CC(=O)N2CCC(Cc3ccccc3)CC2)O[C@@H]1CO,5,.,.,.
CCCN1C[C@H](C)[C@H](OC)CN(C)C(=O)c2cc(NC(=O)NC3CCCCC3)ccc2OC[C@H]1C,1,.,.,.
Cc1ccc(O)c(C(=O)c2cnc3c(c2)c(-c2ccc(F)cc2)c(C#N)c(=O)n3C)c1,.,-4,34,63*
O=C(/C=C/c1ccc(Br)o1)NCCCN1CCOCC1,1,2,-66*,-68
Cc1ccc(C(=O)Nc2nnc(Cc3ccccc3)s2)cc1,3,-10,-6,15
Cc1cc(C)n2nc(/C(C#N)=C/c3ccccn3)c(C#N)c2n1,-1,2,71,99*
C[C@@H]1CN([C@H](C)CO)C(=O)c2cc(NC(=O)C3CCCCC3)ccc2O[C@H]1CN(C)Cc1ccc2c(c1)OCO2,-1,.,.,.
COc1cc(-c2cnc3c(NC=O)cc(-c4ccccc4Cl)cn23)cc(OC)c1OC,-29,58*,.,.
SMILES,esBAF inh,Vif inh,HSF1 inh,HSF-1 act
CN1c2ccc(Br)cc2[C@@H]2[C@@H](CCN2S(=O)(=O)c2cccc(F)c2)[C@@H]1CO,2,.,.,.
CC(=O)NC[C@@H]1[C@H](c2ccc(-c3cccc(F)c3)cc2)[C@H](CO)N1C(C)=O,-1,.,.,.
CCCNC(=O)C[C@H]1CC[C@@H]2[C@@H](COc3ccc(NC(=O)c4ccc(OC)cc4)cc3C(=O)N2C)O1,2,.,.,.
C[C@H](CO)N1C[C@H](C)[C@H](CN(C)Cc2ccc3c(c2)OCO3)Oc2c(NS(=O)(=O)c3cn(C)cn3)cccc2C1=O,-5,.,.,.
CCCCOc1ccc(-c2cn3ccccc3n2)cc1[N+](=O)[O-],.,3,37,63*
C[C@H]1CN([C@@H](C)CO)C(=O)Cc2cc(NS(C)(=O)=O)ccc2O[C@@H]1CN(C)C(=O)Nc1ccc(F)cc1,-6,.,.,.
Cc1ccc(NC(=O)c2ccc(Nc3c([N+](=O)[O-])cc([N+](=O)[O-])cc3[N+](=O)[O-])cc2)cc1,.,-4,-71*,-72
